A selection follows.
aSyn 5UTR act – Activators via SNCA 5'UTR binding, MLPCN | alpha-synuclein 5'UTR reporter, activators screen | activity score, % (tested at 7.5 µM), hits read low | actives 7.1% (n = 300,000); in the data active = activity score below about -60%
Numbers stand for hits; – = inactive.

SMILES | aSyn 5UTR act
COc1cccc(-c2cc(=O)c3cc(NC(=O)c4ccc(Cl)cc4)ccc3[nH]2)c1 | -68
Cc1c(O)ccc(/C=N/Nc2nc(-c3cccnc3)nc3ccccc23)c1O | -77
CCOC(=O)c1c(C)[nH]c(C(=O)OCc2ccccc2)c1C | -165.4
CSc1ccccc1OCc1cc(C(=O)N2CCSCC2)no1 | -113.2
CCC(=O)NC(=S)Nc1ccc(NC(=O)c2ccco2)cc1 | -86
COc1ccc(C(=O)N/N=C(/C)c2ccc(N3CCCCC3)cc2)cc1 | -68.0
CSC1=NC(C)(C)CC2(C)Nc3ccccc3N12 (stereo not drawn) | -88
O=C(Nc1cc(-c2nc3ccccc3s2)ccc1Cl)c1ccc2c(c1)OCO2 | -70
NC(=O)N/N=C/c1ccc(-c2cccc(C(F)(F)F)c2)o1 | -84
O=C(NC(=S)NNC(=O)[C@H]1C[C@@H]1c1ccccc1)c1cccc(F)c1 | –
Cn1nnc2cc(C(=O)Nc3ccc(Cl)cc3)ccc21 | -117.5
Clc1ccc(-c2nc(Cc3ccccc3)no2)cc1 | -141
COc1cc(C2C3=C(Nc4ncnn42)c2ccccc2CC3)cc(OC)c1OC (stereo not drawn) | –
CCn1cc(Br)c(-c2nc3ccccc3c(=O)n2N)n1 | -100
O=C(C[n+]1cc(-c2ccccc2)n2c1CCC2)Nc1nc(-c2ccccc2)cs1 | -73
Cc1cccc(OCc2nc(-c3nonc3N)no2)c1C | -143.6
COc1ccc(NCN2C(=O)C3C4C=CC(C4)C3C2=O)cc1 (stereo not drawn) | -66.6
COc1cccc(NC(=O)c2cnc(SCC(=O)NCc3ccc4c(c3)OCO4)n(C)c2=O)c1 | -82.2
Cc1cccc(C(=O)Oc2ccc(/C=N/NC(=O)c3ccccc3O)cc2)c1 | -135
CCCCNC(=S)Nc1ccc(SC(F)F)cc1 | -164
CCCC(=O)Nc1nc2ccc(OC)cc2s1 | -133
OCc1ccccc1OCCOc1ccc(Cl)c2cccnc12 | -95
O=C(N=C1N=C2C=CC=CN2Cc2ccccc21)c1ccc(S(=O)(=O)N2CCOCC2)cc1 | -143
CCOC(=O)C1(Cc2cccc(OC)c2)CCCN(C(=O)CSC)C1 (stereo not drawn) | -97
N#Cc1ccccc1/C=N/Nc1nc(-c2ccccc2)c2cc(Cl)ccc2n1 | -95.2
SMILES | aSyn 5UTR act
CCc1ccc(NC(=O)C2C3C=CC(C4CC34)C2C(=O)O)cc1 (stereo not drawn) | -74.4
Brc1ccc(-c2nnc(-c3ccccc3Br)o2)cc1 | -100.1
Cc1c(/C=C/C(=O)c2ccc(Cl)s2)cnn1C | -163
CCC(=O)Nc1ccc(C(=O)Nc2cccc(C)n2)cc1 | -169
CSc1ccccc1NC(=O)Nc1cccc(F)c1 | -82
Cc1cc(C)c2nc3sc(C(=O)N4CCOCC4)c(N)c3cc2c1 | –
O=C(CN1C(=O)c2ccccc2S1(=O)=O)c1cccc(Br)c1 | –
O=C(/C=C\Nc1ccc2c(c1)OCO2)c1ccccn1 | –
O=C1NCCN/C1=C\C(=O)c1cccc(Br)c1 | -61.8
Oc1ccc(Nc2nc(-c3ccc4ccccc4c3)cs2)cc1 | -210
CC(=O)N1CCc2cc(S(=O)(=O)NCCC(=O)Nc3ccc4c(c3)OCCO4)ccc21 | -176
O=C(CSc1ccc(F)cc1)Nc1ccc(N2CCOCC2)cc1 | -74
Cc1ccc(OCCn2c(NC(=O)c3ccco3)nc3ccccc32)cc1 | –
COc1cccc(NC(=O)C2CCN(S(=O)(=O)c3ccc4c(c3)NC(=O)C(C)S4)CC2)c1 (stereo not drawn) | -68.1
CCN1/C(=C\C=C2\C(=O)N(C)C(=S)N2C)Sc2ccccc21 | -81.2
O=C(/C=C/c1c(F)cccc1Cl)Nc1nc2ccccc2[nH]1 | -313.8
O=C(Nc1ccccc1)OC1CC2CC1C1CCCC21 (stereo not drawn) | -141.0
FC(F)(F)c1ccccc1/C=N/N1CCN(Cc2ccccc2)CC1 | -72
O=C(Nc1ccc2c3c(cccc13)CC2)c1ccco1 | -65
CCc1ccc2nc(NC(=O)c3cc(C)on3)sc2c1 | -66
O=C(Nc1nnc(Cc2ccccc2)s1)Nc1ccccc1F | -103.4
c1ccc(-c2noc(CC3CCCCC3)n2)nc1 | -69
O=C(Nc1nccs1)c1ccccn1 | -123.4
CC(C)CCNc1nnnc2c1sc1nc(N3CCOCC3)c3c(c12)CC(C)(C)SC3 | –
N#C/C(=C\c1cccnc1)c1nc2ccccc2[nH]1 | -86.0
SMILES | aSyn 5UTR act
Cc1nc2cc(-c3ccc(F)cc3)[nH]n2c(=O)c1C | -129
COc1ccc(C(=O)Nc2ccccc2C(=O)N/N=C/c2ccco2)cc1 | -79
CC(C)c1ccc(N2C(=O)[C@@H]3Cc4ccccc4CN3C2=O)cc1 | -118
CC(=Nc1ccc(C)c(C)c1)C1=C(O)CSC1=O | -121.9
O=C(Cn1ncc(Cl)c(Cl)c1=O)N1CCOCC1 | -61.6
FC(F)(F)c1ccc2c(c1)nc1n2CCCC1 | -65
CSc1ccc(-c2nnn(Cc3ccccn3)n2)cc1 | -146.0
O=C(NCCCc1ccccc1)c1ccccc1 | -167
O=C(C1CC(c2ccc(F)cc2)=NO1)N1CCCCC1 (stereo not drawn) | -141.2
Cc1nc2ccccc2n1CCCOc1ccccc1 | -89.2
CCOc1cc(/C=N/Nc2ncnc(Cl)c2N)ccc1O | -89
Cc1cc(=O)[nH]c(N/N=C/c2cc(C)n(CC(F)(F)F)c2C)n1 | -89.3
C=C(C)CNC(=S)Nc1nc2c(cc1C(=O)OCC)CCCC2 | -105.4
COc1ccc(Br)c(C(=O)Nc2nc3ccccc3[nH]2)c1 | -87
O=c1cc(-c2ccccc2Cl)oc2c(Br)ccc(O)c12 | -129.5
COc1ccc(-n2ncc3c(N4CCN(Cc5ccccc5)CC4)ncnc32)cc1 | -115.0
Cc1cc(C(=O)N/N=C/c2cc(Br)cc(Br)c2OC(=O)c2cccc(F)c2)n[nH]1 | –
COc1ccc(-c2cnnc(N/N=C/c3ccc(O)c(OC)c3)n2)cc1 | -95.1
S=C(NCc1ccco1)Nc1ccc(Cl)cc1Cl | -108
Cc1csc(SCC(=O)Nc2sccc2C(N)=O)n1 | -110
O=C(Nc1ccccc1)C1=C[C@H](c2ccccc2)C[C@H](OCCCCO)O1 | -146.5
O=C(CSc1nc2ccsc2c(=O)n1NC(=O)c1ccccc1)NCc1ccco1 | -70
COc1ccc(-c2csc(Nc3ccccc3)[n+]2Cc2ccccc2)cc1 | -95.1
C=C(C)C1CC=C(C)/C(=N/Nc2ccccc2[N+](=O)[O-])C1 (stereo not drawn) | -143.6
Cc1ccc(NC(=O)c2cc(C)n(-c3cccc(C)c3)c2C)cc1 | -61.9
SMILES | aSyn 5UTR act
O=C(N/N=C\c1ccc(Cl)s1)C1COc2ccccc2O1 (stereo not drawn) | -67
CCc1cccc2c(=O)c(C(=O)N3CCCCCC3)c[nH]c12 | -78
O=C1OC(c2ccccc2)/C(=C(/O)c2ccccc2)C1=O (stereo not drawn) | -64
Cc1cc(NC(=O)c2cc3cccc([N+](=O)[O-])c3[nH]2)ccc1F | -93
CCCn1nc2cc(C(=O)NCCc3cccs3)ccc2c1OCC | -76.1
CCOc1c2ccc(C(=O)NCCc3cccs3)cc2nn1CC | -130
CC(C)Oc1ccc(C(=O)Nc2nc3ccccc3[nH]2)cc1 | –
Cc1ccc(/C=N/NC(=O)c2ccoc2C)s1 | -120.0
CC1CCN(c2ccc(NC(=O)c3ccc(Br)o3)cc2)CC1 | -144
O=C(Nc1ccc2c3c(cccc13)CC2)c1ccc(Br)o1 | -76
CCCC(=O)N1c2ccccc2C(=C2SC(C(=O)OC)=C(C(=O)OC)S2)C(=S)C1(C)C | -88.3
COc1cc(NC(=O)c2cccs2)cc(OC)c1 | -90
